Screening data deposited in PubChem BioAssay by National Center for Advancing Translational Sciences (NCATS).
FLuc modulator = counter-screen for miR-21 project: firefly luciferase inhibitors or activators. Potency, µM (titrated, usually from 57.5 µM), hits mostly inhibitors. purified FLuc, Km substrates, luminescence inhibition. P08659. 6.9% of 360,000 active; further: nearly all actives have a fitted effect of over 55% in size
Target sequence (P08659 whole entry, looked up): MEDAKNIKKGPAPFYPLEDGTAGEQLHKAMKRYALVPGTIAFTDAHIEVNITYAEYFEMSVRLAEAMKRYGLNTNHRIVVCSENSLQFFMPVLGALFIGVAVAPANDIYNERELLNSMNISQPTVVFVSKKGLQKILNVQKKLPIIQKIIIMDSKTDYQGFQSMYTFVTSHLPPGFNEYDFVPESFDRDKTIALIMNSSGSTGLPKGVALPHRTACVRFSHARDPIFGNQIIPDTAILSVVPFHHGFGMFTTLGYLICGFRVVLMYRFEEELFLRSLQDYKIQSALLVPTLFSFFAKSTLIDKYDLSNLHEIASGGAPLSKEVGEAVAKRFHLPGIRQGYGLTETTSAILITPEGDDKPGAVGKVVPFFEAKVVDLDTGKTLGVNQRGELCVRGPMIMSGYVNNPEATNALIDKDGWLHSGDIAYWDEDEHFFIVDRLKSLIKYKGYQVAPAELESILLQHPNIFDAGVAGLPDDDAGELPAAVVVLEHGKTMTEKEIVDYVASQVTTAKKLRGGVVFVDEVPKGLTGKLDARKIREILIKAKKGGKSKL
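Purified P. pyralis luciferase, 10 nM final, with Km-level 10 uM D-luciferin and 10 uM ATP in 50 mM Tris acetate pH 7.5, 10 mM Mg acetate, 0.01% Tween-20, 0.05% BSA; 6-point qHTS titration about 60 µM downward; luminescence read.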
ELG1 DNA repair = inhibitors of ELG1-dependent DNA repair in HEK293T cells; 2.3% of 330,000 active; Potency, µM (highest dose often 46.1 µM), actives largely listed as inhibitors; HEK293T ELG1-luciferase reporter, luminescence, 16 h; DNA damage induced by 5-fluorouridine; further: nearly all actives have a fitted effect of over 55% in size
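In this reporter screen, reduction of luminescence relative to DMSO vehicle indicated activity. Compounds and 5-fluorouridine were added together to 2,000 cells per well, incubated for 16 hr at 37 °C, then developed with ONE-Glo.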
ELG1 genotox = inducers of genotoxicity in HEK293T ELG1-luciferase cells | HEK293T ELG1-luciferase reporter, luminescence, 16 h | Potency, µM (series often up to 46 µM), most hits filed as activators | 1.3% of 330,000 active | AID 504466; further: nearly all actives have a fitted effect of over 60% in size
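16 hr compound incubation (37 °C, 5% CO2) of HEK293T cells carrying luciferase-tagged ELG1; luciferase then measured by ONE-Glo luminescence after 30 min at RT.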
NPC1 prom act = NPC1 promoter activation; Huh7 NPC1 promoter luciferase reporter, 24 h; 2.4% of 320,000 active; Potency, µM (highest dose often 9.22 µM), most hits filed as activators; further: nearly all actives have a fitted effect of over 60% in size
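NPC1 promoter–luciferase Huh7 cells; 24 h compound; luminescence.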
SMN2 splice enh = increases expression of the SMN2 splice variant. HEK293 SMN2-luciferase splicing reporter, luminescence, 30-36 h. Potency, µM (top dose mostly 46.1 µM), hits mostly activators. 2.8% of 210,000 active. AID 1458; further: nearly all actives have a fitted effect of over 55% in size
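qHTS luciferase splicing reporter: luminescence rises when SMN2 exon 7 is included in transfected HEK293 cells. Compound exposure lasted 30-36 h at 37C, with 4.5 mM final sodium butyrate as control, followed by a ONE-Glo read.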
Rab9 promoter act = activates the Rab9 promoter | Huh7 Rab9 promoter-luciferase reporter, luminescence, 24 h | Potency, µM (titrated, usually from 9.22 µM), usual class: activators | 2.8% of 320,000 active | AID 485297; further: nearly all actives have a fitted effect of over 60% in size
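Using Huh7 cells stably transfected with Rab9 promoter–luciferase, compounds were incubated 24 h at 37 °C, 5% CO2; luciferase luminescence was read 10 min after reagent addition.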
Numbers stand for hits; 0 = inactive; ? = inconclusive; - = no result given. The list is not random: actives were taken first. Their share in the collection is about 9.2%. The call rests on the fitted dose curve; in most records, active means well fitted curve in the direction sought with a large enough effect; inconclusive means small, poorly fitted or top-dose-only effect, or another doubt; inactive means no such curve, though single readings can be large; an effect the other way counts as inactive or inconclusive.

SMILES	FLuc modulator	ELG1 DNA repair	ELG1 genotox	NPC1 prom act	SMN2 splice enh	Rab9 promoter act
CCOc1ccccc1NC(=O)Cn1c(=O)n(Cc2cccs2)c(=O)c2cccnc21	0	-	-	-	0	-
Cc1nnsc1-c1onc(C)c1C(=O)Nc1cc(Cl)cc(Cl)c1	0	16µM	0	0	-	0
CCOC(=O)c1sc(NC(=O)c2ccc(C)o2)nc1C	6µM	?	5.8µM	0	13µM	0
CCN(CC)c1ccc(/C=N/Nc2nn[nH]n2)cc1	17µM	?	0	0	-	0
COc1cccc(NC(=O)Nc2ccc(C(C)(C)C)cc2)c1	3.01µM	?	0	?	11.2µM	?
O=C(Oc1ccc(C(=S)N2CCCCC2)cc1)c1ccccc1	?	0	0	0	-	0
CC1(c2ccccc2)NC(=O)N(CC(=O)N2CCN(S(=O)(=O)c3cccc([N+](=O)[O-])c3)CC2)C1=O (stereo unspecified)	0	0	0	0	-	0
Cn1nc(C(C)(C)C)cc1C(=O)NNC(=O)c1ccc(C(F)(F)F)cc1	0	7.3µM	0	0	-	0
COc1ccc(-c2cccc(NS(=O)(=O)c3cc([N+](=O)[O-])ccc3Cl)c2)nn1	0	0	0	0	-	0
Cc1cc(C(=O)COC(=O)c2ccncc2)c(C)n1Cc1ccco1	0.85µM	0	0	0	0	?
Cc1sc2ncnc(NCC(c3ccccc3)N(C)C)c2c1C (stereo unspecified)	0	0	0	0	-	0
CCN(CCCNC(=O)Cn1ncc2c3ccccc3n(C)c2c1=O)c1cccc(C)c1	0	-	-	-	0	-
Cc1ccc(C)c(OC(C)C(=O)Nc2ccc(S(=O)(=O)Nc3nccs3)cc2)c1 (stereo unspecified)	0	0	0	0	-	0
COc1cc2c(cc1OC)C1(C)N(CC2)C(C(C)=O)=NN1c1ccc(Cl)cc1 (stereo unspecified)	0	?	0	0	-	0
O=c1n(-c2ccc(Br)cc2)cnn1-c1ncccc1[N+](=O)[O-]	17µM	?	?	?	13µM	2µM
Cc1ccc(O)c(N=Cc2sc3ccccc3c2Cl)c1	1.51µM	?	0	0	0	0
COc1cccc(C(=O)Nc2ccc(NC(=O)C3CC3)nc2)c1	0	0	0	0	-	0
N#Cc1ccccc1NC(=O)CSc1nccn1CCc1ccccc1	21.3µM	?	20.6µM	?	?	?
CN=c1scc(-c2cccs2)n1/N=C/c1ccccc1O	0.169µM	5.17µM	0	0	0	0
Cc1ccc(-n2ncc3c(N4CCCCC4)ncnc32)cc1	0.0757µM	-	-	-	-	-
O=C1Nc2ccccc2/C1=N\N=C\c1ccc(O)c(O)c1	24µM	?	?	0	-	0
O=C(Nc1nnc(C2CC2)s1)c1cc2c(s1)CCCCCC2	0	?	0	0	?	0
COc1cc2sc(-c3ccc(S(C)(=O)=O)cc3)c(C(=O)NCc3ccc(C)o3)c2cc1OC	-	18.3µM	0	-	-	-
CCC(=O)Nc1ccc(C(=O)COC(=O)c2sc(C)nc2C)cc1	0	0	0	0	-	0
Cc1ccc(SC[C@H](CC(C)C)N2CCN(CCc3ccccc3)CCC2=O)cc1	17µM	0	0	0	-	0
SMILES	FLuc modulator	ELG1 DNA repair	ELG1 genotox	NPC1 prom act	SMN2 splice enh	Rab9 promoter act
CCOCCc1nn2c(=O)cc(COC(=O)c3ccccc3NC(=O)c3ccc(C)cc3)nc2s1	0	-	-	-	-	-
Cc1cc(O)cc2c(=O)c3ccccc3sc12	?	?	0	0	0	0
Cc1ccccc1-c1noc(-c2cc3ccccc3oc2=O)n1	1.9µM	-	-	-	-	-
Cc1ccc(NC(=O)CSc2nc3c(c(=O)[nH]2)CN(Cc2ccccc2)CC3)cc1Cl	0	-	-	-	-	-
NCCOc1ccccc1-c1ccccc1	0	0	0	0	0	4.47µM
COc1ccc(-c2cc(C(=O)Nc3nc4ccccc4s3)c3ccccc3n2)cc1OC	17µM	15µM	0	0	0	0
COc1ccccc1C(=O)O/N=C(\N)c1ccc(Cl)cc1	21.3µM	?	?	?	?	0
CCOC(=O)CCSc1cc(C)c2ccccc2n1	0	0	0	0	0	0
COc1ccc(CC(=O)n2[nH]c(=O)cc(C)c2=O)cc1OC	0	0	0	0	-	0
CCc1ccc(OCc2nc(-c3ccccn3)no2)c(Br)c1	0.536µM	?	?	0.316µM	0.501µM	0.398µM
O=C(O)c1cc(NN=Nc2cccc([N+](=O)[O-])c2)cc([N+](=O)[O-])c1	?	0	0	0	-	0
COc1cccc([C@@H]2Oc3ccc(OC)cc3C[C@H]2O)c1	-	-	-	-	0	-
